The whole screen tested about 69,000 compounds, of which about 8,600 (12%) showed an effect of 50% or more. Shown is part of a subset that was picked to be rich in strong results.
system: Plasmodium berghei; experiment: Screen against P. berghei liver stage (PbLuc), transformed with Luciferase, at 10uM; type: functional, HepG2; conditions: tested at 10 uM

| SMILES | INHIBITION |
| --- | --- |
| O=C(c1cc[nH]n1)N1CCc2cc(Br)sc2C1 | 24.2% |
| COc1ccc(CN2C[C@H]3CN(Cc4ccncc4)C(=O)[C@H]3C2)cc1 | 22.3% |
| CC(C)(C)c1cnc(CNCC2CCCN2c2cccnn2)o1 (stereo not drawn) | 34.1% |
| O=C(Cc1cnc(-n2cccc2)s1)NCCCO | -1.99% |
| O=C(O)[C@]12CCCN(Cc3ccoc3)C[C@H]1CN(c1ncccn1)C2 | 7.24% |
| O=C1CCN(C(=O)c2ncoc2-c2ccco2)c2ncccc2N1 | 15.1% |
| COCCC1(CNC(=O)Nc2ccc(-n3nccn3)cc2)CCC1 | -23.3% |
| COCCCN1CC2(CCCCN2C(=O)c2ccsc2)CC1=O (stereo not drawn) | 20.7% |
| CS(=O)(=O)CCN1C[C@H](NC(=O)c2cnc(O)cn2)[C@@H](C2CC2)C1 | -3.43% |
| O=C1NC(c2ccccc2)=N[C@@]12CC[C@@H]1CN(Cc3cccnc3)C[C@@H]12 | 33% |
| COc1ccccc1C(=O)NCCC(=O)Nc1c(C)nn(C)c1C | 51.8% |
| CC(=O)N(Cc1noc(C)n1)C1CCN(CC(=O)N(C)C2CC2)C1 (stereo not drawn) | 7.3% |
| CC(NC(=O)C1CC1)C(=O)N(C)Cc1ccsc1 (stereo not drawn) | 16.1% |
| CCC(CO)N(Cc1ccsc1)Cc1c(C)nn(C)c1Cl (stereo not drawn) | 27.7% |
| CN(CC1CCCCC1)C(=O)c1ccc(-n2ncc(C#N)c2N)cc1 | 52.7% |
| COCC(=O)N1CCC[C@]2(C(=O)N(C)C)CN(c3ccccn3)C[C@@H]2C1 | -4.56% |
| Cn1cc(C(=O)N2CCCC(Cc3nccs3)C2)cn1 (stereo not drawn) | 20.2% |
| Cc1cc(C(=O)NCc2ccc(F)cc2)nc(C2CCCN2C)n1 (stereo not drawn) | -3.31% |
| O=C(Cn1cc(-c2ccccc2)ncc1=O)Nc1nc(C2CC2)n[nH]1 | 33.7% |
| Cc1ccc(C(=O)N2C[C@H]3CC[C@@H](C2)N(CC2CCC2)C3)s1 | -26.4% |
| CCc1cnc(CNC(=O)NCCc2ccc(O)cc2)s1 | 71.1% |
| CCOCCCn1c(NC(=O)c2cc(C)no2)nc2ccccc21 | 5.7% |
| CN(C)CCOCC1CN(C(=O)c2ccsc2)Cc2ccnn2C1 (stereo not drawn) | -10.3% |

| SMILES | INHIBITION |
| --- | --- |
| CCn1cnnc1CNC(=O)NC(C)c1ccccn1 (stereo not drawn) | 57.8% |
| CCC(C(=O)NC1CCCC1)n1ccc2ncccc2c1=O (stereo not drawn) | -13.2% |
| O=C1NCC2(CCCN(Cc3ccncc3)C2)Oc2ccccc21 (stereo not drawn) | 36.4% |
| CCN1CCC(NC(=O)c2ccc(F)cc2I)CC1 | 2.7% |
| COC(=O)CNC(=O)c1scnc1C | 2.93% |
| CCN(Cc1nc(-c2ccco2)no1)Cc1cccc2c1OCO2 | 55% |
| Cc1cnc(C(=O)N2CCc3ncnc(-c4cnn(C)c4)c3CC2)cn1 | -3.33% |
| COc1cccc(-n2cc3[nH]c(=O)[nH]n3c2=O)c1 | 3.68% |
| CCc1ccccc1OCCN(C)C(=O)CCN1CCCCO1 | 69.3% |
| O=C(c1ccsc1)N1CCC(c2nnc(C3CC3)o2)CC1 | 14.3% |
| CN(Cc1cnc(N)nc1)C(=O)C1CCN(C(=O)C2CCCC2)CC1 | 44.3% |
| CN(C(=O)CSc1ncc[nH]1)C1CC1 | 53.9% |
| Cc1ccc(NC2CCN(C(=O)C(C)n3cncn3)CC2)nn1 (stereo not drawn) | -19.4% |
| Cc1oc(-c2ccsc2)nc1CC(=O)NCCCS(C)(=O)=O | 5.05% |
| CCC(CO)N(Cc1ccccn1)Cc1ccc(-c2ccn[nH]2)s1 (stereo not drawn) | 47.2% |
| Cc1cc(NC(=O)CNC2CCCN(c3cccnn3)C2)on1 (stereo not drawn) | 21% |
| N#Cc1cccnc1N1CCN(C(=O)c2cccs2)CC1 | 9.16% |
| O=C1NCC[C@]12CN(Cc1cccnc1)C[C@H]2c1ccccc1 | -3.77% |
| NCc1ccc(Oc2cccc(Cl)c2Cl)cc1 | 13.2% |
| COc1cccc(S(=O)(=O)CCNC2CCc3ncnn3C2)c1 (stereo not drawn) | 41.2% |
| O=C(C1CCC1)N1CCC2(CCCN2CC2CC2)CC1 | 22.3% |
| Cc1nc(-c2ccccc2)n(CC(=O)NC(C)(C)C)n1 | 16.8% |
| O=C1CC2(CCCNC2)C(=O)N1Cc1ccc(F)cc1 (stereo not drawn) | 4.06% |

| SMILES | INHIBITION |
| --- | --- |
| COc1cc(CN2CCCC2)ccc1OC12CCCN(CC1)C2 (stereo not drawn) | -14.7% |
| Cc1ccc(S(=O)(=O)N2C[C@H](C3CC3)[C@@H](N)C2)cc1F | 22.5% |
| c1coc(-c2[nH]c3ncccc3c2CN2CCCOCC2)c1 | 50.1% |
| CCNc1c(NC(=O)C2CC2)c(=O)oc2ccccc12 | -21.9% |
| O=C(NCc1ccccn1)c1cnc(C2CCCN2)cn1 (stereo not drawn) | 18.3% |
| COCC(=O)N1CCCC(c2cccc(-n3ccnc3)n2)C1 (stereo not drawn) | 36.7% |
| Cc1ccc(O)c(C(=O)N2CCOCC2c2c(C)n[nH]c2C)c1 (stereo not drawn) | 1.563% |
| COc1ccc2c(c1)C(C(=O)N(C)CCc1scnc1C)CC(=O)N2 (stereo not drawn) | 44.3% |
| COc1ccc(C2SC(C)=Nc3c2c(=O)[nH]n3C2CCCC2)cc1O (stereo not drawn) | -6.09% |
| Cn1ccc(C(=O)NC2CCC23CCN(Cc2cnn(C)c2)CC3)c1 (stereo not drawn) | -28.7% |
| CNc1oc(-c2cc(S(=O)(=O)N3CCCCCC3)c(C)o2)nc1C#N | 39.5% |
| CN(Cc1ccsc1)C(=O)c1nc(N2CCCC2)ncc1Cl | -0.232% |
| O=C(NCc1ccc2c(c1)OCO2)Nc1cccnc1N1CCCC1 | -4.94% |
| O=C1NCCCCC1Sc1ccc(F)c(F)c1 (stereo not drawn) | 25.2% |
| Cc1nc(C)n(CC2CCCN2CC(=O)N(C)Cc2ccc(C)o2)n1 (stereo not drawn) | 74.2% |
| NC(=O)CSCCC(=O)NCC1CC1 | -0.71% |
| CC(C)OCCS(=O)(=O)N1CCN(Cc2cccn2C)CC1 | 4.1% |
| CS(=O)(=O)N1CCC2(CC1)CN(CC1CC1)CC21CCNC1=O (stereo not drawn) | 3.81% |
| COc1ccc(C)cc1C(C)NC(=O)CCn1cncn1 (stereo not drawn) | 19.2% |
| CN(Cc1ccc(N2CCOCC2)cc1)C(=O)Cn1cccnc1=O | 7.08% |
| Cc1ccc(Br)c(S(=O)(=O)NCc2ccnn2C)c1 | -24.4% |
| CCNc1nc(N(C)C)nc(-n2cnc(SC)n2)n1 | 46.1% |
